Test results as given in PubChem BioAssay AID489012 (National Center for Advancing Translational Sciences (NCATS), 2010).
Records with an inconclusive call do not appear. The source made the active and inactive calls. The call rests on the fitted dose curve; in most records, active means well fitted activation curve with a large enough effect; inconclusive means small, poorly fitted or top-dose-only effect; inactive means no such curve, though single readings can be large or run the other way.

molecular target: Relaxin receptor 1 (Homo sapiens) (UniProt Q9HBX9); test: qHTS Assay for Agonists of the Relaxin Receptor RXFP1: RXFP1 Hit Validation; conditions: HEK293T-RXFP1 cAMP TR-FRET, 30 min; series mostly up to 115 µM; activation: at the top concentration; further: nearly all actives have a fitted effect of over 65% in size;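 on activation: cAMP rise lowers the TR-FRET signal in lysed cells with PDE4 inhibitor present; 0% = buffer-only basal and 100% = 29 nM porcine relaxin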
Potency means the concentration at half of the fitted maximal effect.

Chain of Relaxin receptor 1 (Homo sapiens) (Q9HBX9 whole entry, looked up): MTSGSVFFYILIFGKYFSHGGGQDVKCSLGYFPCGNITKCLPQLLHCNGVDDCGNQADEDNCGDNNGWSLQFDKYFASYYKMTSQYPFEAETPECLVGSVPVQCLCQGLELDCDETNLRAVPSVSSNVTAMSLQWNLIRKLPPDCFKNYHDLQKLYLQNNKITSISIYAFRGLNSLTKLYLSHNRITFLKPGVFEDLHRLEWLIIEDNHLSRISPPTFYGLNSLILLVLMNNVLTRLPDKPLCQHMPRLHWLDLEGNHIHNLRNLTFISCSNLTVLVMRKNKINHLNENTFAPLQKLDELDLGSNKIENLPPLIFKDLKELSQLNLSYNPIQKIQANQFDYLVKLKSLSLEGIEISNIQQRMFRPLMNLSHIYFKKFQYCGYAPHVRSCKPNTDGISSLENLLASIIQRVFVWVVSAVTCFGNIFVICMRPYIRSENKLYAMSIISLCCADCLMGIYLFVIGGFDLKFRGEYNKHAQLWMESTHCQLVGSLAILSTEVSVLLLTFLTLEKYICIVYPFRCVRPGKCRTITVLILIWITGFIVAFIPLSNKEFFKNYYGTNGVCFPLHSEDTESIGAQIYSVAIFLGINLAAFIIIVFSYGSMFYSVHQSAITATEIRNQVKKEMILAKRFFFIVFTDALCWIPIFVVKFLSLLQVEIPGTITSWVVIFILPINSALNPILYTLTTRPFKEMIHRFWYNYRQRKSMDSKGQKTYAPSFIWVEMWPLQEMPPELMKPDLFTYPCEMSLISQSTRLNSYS

Compound	Potency	activation
CC1CCN(S(=O)(=O)c2ccc3nc(N4CCN(c5ccccc5)CC4)ccc3c2)CC1	12.3 µM (active)	
COc1ccccc1CNS(=O)(=O)c1cc(CN2C(=O)c3cccnc3C2=O)ccc1OC	30.9 µM (active)	
COC(=O)Cn1cnc2c(C#N)c3n(c2c1=O)CCCCC3	13.8 µM (active)	
Cc1cccn2c(=O)c3cc(C(=O)NC4CCCC4)c(=N)n(CCCN4CCOCC4)c3nc12		22.6% (inactive)
Cc1cc(Br)c2nc3c(c(C(=O)O)c2c1)CCCCC3	1.94 µM (active)	
CC[n+]1ccc(/C=C/c2ccc(N(C)C)cc2)c2ccccc21		-21.8% (inactive)
NC(=S)c1cc2ccc(O)cc2oc1=O	7.74 µM (active)	
O=C(Cn1cnc2c(nnn2-c2ccc(F)cc2)c1=O)NCC1CCCO1 (stereo unspecified)	8.7 µM (active)	
O=C(O)c1cccc(CSc2nnc(Cc3ccccc3)o2)c1		3.18% [at 45 µM] (inactive)
O=C(Nc1ccccc1C(=O)N1CCNCC1)c1ccco1		-3.15% [at 125 µM] (inactive)
NCCNC(=O)Cc1ccc(NC(=O)Cc2ccc(Nc3ncnc4c3ncn4[C@@H]3O[C@H](CO)[C@@H](O)[C@H]3O)cc2)cc1	1.23 µM (active)	
CN(C)c1ccc2nc3c(=O)[nH]c(=O)nc-3n(CC(O)C(O)C(O)CO)c2c1 (stereo unspecified)		7.23% (inactive)
Cc1cc(NC(=O)CSc2ncnc3c2cnn3-c2cccc(Cl)c2)no1		15.1% [at 45 µM] (inactive)
Cc1ccc(C(=O)Nc2cccc(C(F)(F)F)c2)cc1NC(=O)c1cnnc2ccccc12		7.81% (inactive)
Cc1ccc(-c2ccc3nnc(SCC(=O)NCC4CCCO4)n3n2)cc1 (stereo unspecified)		-24.9% (inactive)
Cc1c(CCOC(=O)c2cc([N+](=O)[O-])ccc2Cl)sc[n+]1CCCCS(=O)(=O)[O-]		7.88% (inactive)
